Reference: PubChem BioAssay AID463187 (University of Pittsburgh Molecular Library Screening Center, 2010)
Several values for one entry are separate records, joined by “and”; a condition that tells them apart may be missing. Identical values can stand only once. The whole screen tested about 220,000 compounds, of which about 1,500 (0.68%) were called active. The entries come from a sample that favours actives as a whole. Unmarked numbers belong to inactive results.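 Rule for the calls: active = Hck-Nef kinase inhibition above about 50% (limit read from the data); inactive = inhibition below that limit.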

The molecules below were run against Tyrosine-protein kinase HCK (Homo sapiens) (UniProt P08631) (assay: Hck:Nef complex kinase activity blockers – biochemical, Z-Lyte FRET, 384-well, Hck-YEEI, primary screen (AID 463187;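 note: 0% = DMSO with Hck plus Nef and 100% = Hck alone without Nef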)). Details: Recombinant Hck-YEEI plus Nef, Z-Lyte FRET kinase assay; at 20 µM; active compounds read high.
Chain of Tyrosine-protein kinase HCK (Homo sapiens) (P08631 whole entry, looked up): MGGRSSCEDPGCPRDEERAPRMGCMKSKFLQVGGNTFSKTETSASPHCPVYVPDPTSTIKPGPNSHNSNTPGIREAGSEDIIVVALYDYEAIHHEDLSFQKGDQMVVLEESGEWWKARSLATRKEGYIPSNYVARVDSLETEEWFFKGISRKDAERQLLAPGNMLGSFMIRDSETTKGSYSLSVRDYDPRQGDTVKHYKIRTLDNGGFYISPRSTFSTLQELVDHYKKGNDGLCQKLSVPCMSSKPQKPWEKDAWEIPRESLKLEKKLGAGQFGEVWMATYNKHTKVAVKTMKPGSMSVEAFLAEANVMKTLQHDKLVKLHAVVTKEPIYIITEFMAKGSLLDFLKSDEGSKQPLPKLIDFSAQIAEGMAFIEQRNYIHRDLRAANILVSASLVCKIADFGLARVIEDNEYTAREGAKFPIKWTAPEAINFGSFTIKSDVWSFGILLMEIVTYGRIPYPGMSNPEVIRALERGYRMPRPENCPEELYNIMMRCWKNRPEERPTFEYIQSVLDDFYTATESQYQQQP
For `COc1ccc(C2=NN(C(=O)CCC(=O)O)C(c3cccs3)C2)cc1OC` (stereo unspecified), the inhibition was 19.1%. Work on `O=C(CN1C(=O)/C(=C\c2ccccc2F)SC1=S)Nc1nc2ccccc2s1` yielded an inhibition of 4.36%. For `Cc1cc(/C=N/Nc2ccc([N+](=O)[O-])cn2)c(C)n1-c1cccc(C(=O)O)c1`, the inhibition was 58.6% (active). For `O=C(/C=C/c1ccc(F)cc1)Nc1cccc(S(=O)(=O)Nc2cccc(C(F)(F)F)c2)c1`, the inhibition was 2.87%. In the case of `CN(C(=O)COC(=O)c1cc(-c2ccco2)nc2ccccc12)C1CCS(=O)(=O)C1` (stereo unspecified), the inhibition is reported as 65.3% (active). `O=[N+]([O-])c1cc(Cl)cc(/C=N/NC(=S)Nc2cc(S(=O)(=O)N3CCOCC3)ccc2Cl)c1O` was tested, and the inhibition was 68.6% (active). `CC(=O)Nc1ccc(/C(C)=N/NC(=O)CN(c2ccccc2Br)S(C)(=O)=O)cc1` showed an inhibition of 3.92%. Molecule `CCCCCC(=O)Nc1ccc(S(=O)(=O)Nc2ccc(Cl)nn2)cc1` has an inhibition of -1.44%. For `COc1ccc(N=Cc2c(O)[nH]c3ccccc23)cc1OC`, the inhibition was 53% (active). In the case of `CCOC(=O)c1cc2c(=O)n3ccccc3nc2n(CC(C)C)c1=NC(=O)c1c(-c2c(F)cccc2Cl)noc1C`, the inhibition is reported as 8.32%. Molecule `N=c1ccn(CC(=O)NC(N)=O)c2ccccc12` has an inhibition of 0.937%. Molecule `O=C(CCCCCNC(=O)c1ccccc1)N/N=C/c1ccccc1` has an inhibition of 9.24%. `O=C(Cc1c(O)c2ccccc2[nH]c1=O)NCc1ccccc1` was tested, and the inhibition was 2.47%. `COc1ccc(Cl)cc1C(=O)NCc1cn(C)nc1C` gave an inhibition of 0.825%. In the case of `Cc1cccn2c(=O)c3cc(C#N)c(=NC(=O)c4cccnc4)n(CC4CCCO4)c3nc12` (stereo unspecified), the inhibition is reported as 35.1%. `Cc1ccc(-c2cc(C(=O)NCc3cn(C)nc3C)c3cc(Br)ccc3n2)cc1` was tested, and the inhibition was 50.4% (active). `COc1ccccc1N(C)S(=O)(=O)c1ccc(C(=O)NC2CCCCCC2)cc1` gave an inhibition of 0.492%. For `O=C1CSC(=S)N1/N=C/c1ccc(O)c([N+](=O)[O-])c1`, the inhibition was 118% (active). In the case of `CCOC(=O)N/N=C/c1cccnc1`, the inhibition is reported as -26.2%. In the case of `CN(C)C(=S)Nc1ccc(Br)cc1Cl`, the inhibition is reported as 14.6%. `CC1CCCN(CC(O)COc2ccc3c(c2)OCO3)C1` (stereo unspecified) showed an inhibition of 18.9%. `Cc1nn(C)cc1CNC(=O)Nc1ccc(Cl)cc1` was tested, and the inhibition was 12.3%. Work on `CCc1nnc(NC(=O)CSc2nc(SC)ns2)s1` yielded an inhibition of 8.82%. Molecule `Cc1cccc(-n2c(SCC(N)=O)nc3c(c2=O)C2(CCCCC2)Cc2ccccc2-3)c1` has an inhibition of 6.81%. In the case of `OC(c1nnc(-c2ccccc2)o1)c1cccs1` (stereo unspecified), the inhibition is reported as 52.9% (active). Work on `Cc1cc(C)c2c(n1)nn1c(-n3ccnc3)cc(C)nc21` yielded an inhibition of 5.47%. `O=C(NCc1ccccc1)C1CCCN(S(=O)(=O)c2cccs2)C1` (stereo unspecified) showed an inhibition of -1.98%. With `Cc1cc(N)n2nc(-c3ccc(C(C)(C)C)cc3)cc2n1` the inhibition was 0.862%. `COc1cccc(C(=O)N2CCCC(CCC(=O)NCc3ccc(F)c(F)c3)C2)c1` (stereo unspecified) was tested, and the inhibition was 18.6%. In the case of `Cc1ccc2cc(CCNC(=O)c3ccc4c(c3)OCO4)c(=O)[nH]c2c1`, the inhibition is reported as 0.571%. Molecule `CSCC[C@H](NC(=O)CCCn1nnc2ccccc2c1=O)C(=O)O` has an inhibition of 4.6%. With `CCN(CC)c1ccc2cc(C(N)=O)/c(=N\NC(=O)c3ccncc3)oc2c1` the inhibition was -3.77%. Molecule `CCOC(=O)c1sc(-c2cccc([N+](=O)[O-])c2)cc1N` has an inhibition of 22%. For `CCc1ccc(Nc2nnc(SCC(=O)c3ccc4c(c3)NC(=O)CO4)s2)cc1`, the inhibition was 105% (active). `O=C(COC(=O)c1ccccc1C(=O)N1CCN(c2ccccc2)CC1)NCc1ccccc1` was tested, and the inhibition was -5.15%. With `O=C(NNC(=O)c1csc(-c2cccnc2)n1)Nc1ccc(Cl)cc1` the inhibition was 52.2% (active). Work on `CC(=O)Nc1ccc(OCCC[n+]2cccc(C(=O)[O-])c2)cc1` yielded an inhibition of 12%. With `Cc1cc(/C=C2/C(=N)N3C(=NC2=O)SN=C3S(C)(=O)=O)c(C)n1-c1ccccc1` the inhibition was 0.408%. In the case of `Cc1cccc(N2CCN(C(=O)CN(C)S(=O)(=O)c3ccc4c(c3)CCC(=O)N4)CC2)c1C`, the inhibition is reported as 0.348%. In the case of `Cc1ccc(NC(=O)CN(C)CC(=O)Nc2cccc(F)c2)cc1[N+](=O)[O-]`, the inhibition is reported as -0.303%. Molecule `CCc1cccc2c(=O)c(C(=O)NCCCOC)c[nH]c12` has an inhibition of -18.3%. `CCn1c(NC(=O)c2ccccc2)c(-c2cccs2)c(=O)c2ccccc21` gave an inhibition of -2.03%. `COc1ccc(N(CC(=O)NC2CCCC2)C(=O)CS(=O)CC(=O)Nc2ccc3c(c2)OCO3)cc1` (stereo unspecified) gave an inhibition of 20.7%. For `CC(C)Cc1nn2c(=O)cc(O)nc2s1`, the inhibition was 1.45%. With `O=[N+]([O-])c1cccc(Nc2c3ccccc3nc3ccccc23)c1` the inhibition was 64.5% (active). Molecule `Cc1ccc(CN(C)CC(=O)Nc2cccc([N+](=O)[O-])c2)o1` has an inhibition of -2.63%. Work on `COc1ccc(CCn2c(=N)c(C(=O)NCc3ccco3)cc3c(=O)n4cccc(C)c4nc32)cc1` yielded an inhibition of 7.77%. `O=C(Nc1ccc(S(=O)(=O)Nc2nccs2)cc1)c1cc(=O)[nH]c2ccccc12` gave an inhibition of 8.68%. For `CCOc1ccc(CCNC(=O)C2=C(C)C(=O)OC23CCC(C)CC3)cc1OCC` (stereo unspecified), the inhibition was 25.3%. `Cc1c(Cc2ccccc2)c(=O)oc2cc(OCC(N)=O)ccc12` gave an inhibition of 28.6%. `CCOc1ccc(-c2nc(N)ncc2-c2ccccc2OC)c(O)c1` was tested, and the inhibition was 75.3% (active). `COCCCn1c(-c2cccs2)nc2nc3ccccc3nc21` was tested, and the inhibition was 67.9% (active). Work on `COc1cc(N=Cc2c(O)[nH]c3ccccc23)cc(OC)c1OC` yielded an inhibition of 34.4%. In the case of `COC(=O)Cn1c(=NC(=O)c2cc(OC)c(OC)c(OC)c2)sc2cc(OC)ccc21`, the inhibition is reported as -1.02%. In the case of `CC1(C)CC(=O)C(C2c3ccccc3S(=O)(=O)c3ccccc32)C(=O)C1`, the inhibition is reported as 2.74%. In the case of `FC(F)(F)c1ccc(CN2C[C@@H]3C(c4ccccc4)C4(c5ccccc5)CC3(C4)[C@H]2c2ccccc2)cc1` (stereo partly specified), the inhibition is reported as 17.4%. For `Cc1ncc(CC(=O)n2cc(C(=O)c3cc(Cl)ccc3O)cn2)s1`, the inhibition was 78.7% (active). In the case of `CCCCn1c(N)c(N(CC)C(=O)/C=C/c2ccco2)c(=O)[nH]c1=O`, the inhibition is reported as -7.95%. With `O=[N+]([O-])C(=c1ccc2c(c1)N1C3=C(CCCC3)CC3CCCCC31N=2)[N+](=O)[O-]` (stereo unspecified) the inhibition was 73% (active). Work on `OCc1nc(CO)n(Cc2ccccc2)n1` yielded an inhibition of 0.365%. Molecule `C=C(C)COc1ccc(-c2n[nH]c(C)c2-c2ccccc2)c(O)c1` has an inhibition of -0.0537%. `CCCN(CCC)c1ccc(C(O)c2nnc(-c3ccccc3)o2)cc1` (stereo unspecified) was tested, and the inhibition was -0.222%. Molecule `CC(C)Oc1ccc(C(=O)NC(C)(C)CO)cc1` has an inhibition of 4.72%. For `O=C(Nc1ccc(S(=O)(=O)Nc2nccs2)cc1)c1cc(-c2ccncc2)nc2ccccc12`, the inhibition was 75% (active). For `Cc1c(Nc2nc3ccccc3nc2NS(=O)(=O)c2cccs2)c(=O)n(-c2ccccc2)n1C`, the inhibition was -1.3%. In the case of `N#Cc1c(-c2cccs2)nc(SCC(=O)c2ccc(Br)cc2)[nH]c1=O`, the inhibition is reported as 72.7% (active). For `Cc1ccc(CSCC(N)C(=O)O)cc1` (stereo unspecified), the inhibition was 1.34%. With `CCOc1ccc(-c2n[nH]c(C)c2-c2ccccn2)c(O)c1` the inhibition was -15.5%. `COCc1cc(C)nc2sc(C(=O)NC3CCCCC3)c(N)c12` gave an inhibition of 1.3%. `CC(C)CNC(=O)/C=C/C(=O)O` was tested, and the inhibition was -8.82% and 22%. `Cc1cc(C)cc(C(=O)NC(=S)Nc2ccc3[nH]c(=O)[nH]c3c2)c1` gave an inhibition of 2.61%. For `Cc1ccc2nc(/C(C#N)=C\c3ccc(OC(=O)c4cccs4)cc3)[nH]c2c1`, the inhibition was 57.1% (active). `N#C/C(=C/c1ccc(N2CCOCC2)o1)C(=O)N1CCOCC1` gave an inhibition of 1.17%. In the case of `O=C(OCC1O[C@@H](OC(=O)c2cc(O)c(O)c(O)c2)[C@@H](OC(=O)c2cc(O)c(O)c(O)c2)[C@@H](OC(=O)c2cc(O)c(O)c(O)c2)[C@@H]1OC(=O)c1cc(O)c(O)c(O)c1)c1cc(O)c(O)c(O)c1` (stereo partly specified), the inhibition is reported as 97.6% (active). For `O=C1/C(=C/c2cccs2)CCC1C1CCCC1` (stereo unspecified), the inhibition was 26%. In the case of `C=CCn1c(=N)n(CC(O)COc2ccc(OC)cc2)c2ccccc21` (stereo unspecified), the inhibition is reported as 16%. `CCCC(=O)Nc1nc2ccc(NC(=O)c3c(F)c(F)c(OC)c(F)c3F)cc2s1` showed an inhibition of 13.4%. `COc1cccc(Nc2nnc(SCC(=O)N3CC(=O)Nc4ccccc43)s2)c1` was tested, and the inhibition was 36.9%. In the case of `Cc1cc(OC(=O)c2ccccc2Cl)ccc1N1C(=O)CCC1=O`, the inhibition is reported as 52.4% (active). In the case of `O=C(Nc1ccncc1)c1cc(-c2ccccn2)nc2ccc(Br)cc12`, the inhibition is reported as 81.4% (active). Molecule `CS(=O)(=O)N(CC(=O)N1CCN(Cc2ccccc2)CC1)c1ccc2c(c1)OCCO2` has an inhibition of 1.45%. With `O=C(NC1CCCCCC1)c1cccnc1Sc1ccc(Cl)cc1` the inhibition was 2.04%. `CCOC(=O)c1ccc[n+](CC(=O)Nc2ccccc2OC(F)F)c1` was tested, and the inhibition was 3.79%. Molecule `CCN(CC)c1ccc2oc(=O)c(C)nc2c1` has an inhibition of -14.5%. For `CC(C)(C)NC(=O)COC(=O)c1cc(Br)ccc1Cl`, the inhibition was -0.533%. Work on `O=C(CCSCCc1ccccn1)Nc1nccs1` yielded an inhibition of 7.74%. Work on `Cc1nc2nc(SCC(=O)c3ccccc3)[nH]c2cc1Br` yielded an inhibition of 16.2%. Work on `COc1cccc(/C=C2\SC(=N)N(c3ccc(F)cc3)C2=O)c1` yielded an inhibition of 26.2%. In the case of `CN(C)C(=O)c1nc2ccc(Cl)cn2c1CN1CCN(c2ncccn2)CC1`, the inhibition is reported as 16.5%. `c1ccc(-c2cc3c(NCC4COc5ccccc5O4)ncnc3s2)cc1` (stereo unspecified) was tested, and the inhibition was 5.9%. With `NC(=O)C[C@@H]1NC(=O)CNC(=O)c2cc([N+](=O)[O-])cc(I)c2NCCC(C(N)=O)NC1=O` (stereo partly specified) the inhibition was -7.95%.
